# NOMO-1 viab = STK33 inhibitor candidate reducing NOMO-1 cell viability. inhibition, % (concentration not given with the values). NOMO-1 AML viability, CellTiter-Glo luminescence, 72 h. 37,000 compounds, 7.5% hits; in the data active = inhibition above about 80%
# Shh pathway inh = blocks Sonic Hedgehog signaling | AID 2313 | inhibition, % (concentration not given with the values) | 22,000 compounds, 2.1% hits | Shh-LIGHT2 Gli-luciferase reporter, 30 h;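 active = mean inhibition across valid replicates above about 65%, limit read from the data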;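 note: pathway switched on by Shh-conditioned medium diluted 1 in 25 in low serum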
# PD-1 reversal = reversal of PD-1 mediated T-cell inhibition | activation, % (concentration not given with the values) | 29,000 tested, under 10 active | AID 2316 | primary human CD4 T cells, PD-L1 beads, CellTiter-Glo 96 h; call rule not given here
# Hits are given with their value; . = inactive; ? = inconclusive; / = no result given. Rows were chosen to be rich in hits. Some 7.7% of all compounds tested hit in one or more screens of this group.
SMILES,NOMO-1 viab,Shh pathway inh,PD-1 reversal
C[C@H]1CN([C@@H](C)CO)C(=O)Cc2cc(NS(=O)(=O)c3ccc(Cl)cc3)ccc2O[C@@H]1CN(C)CC1CCCCC1,120,.,/
C[C@@H]1CN([C@@H](C)CO)C(=O)c2cc(N(C)C)ccc2O[C@H]1CN(C)Cc1ccc(Oc2ccccc2)cc1,.,.,.
C[C@@H]1CN([C@H](C)CO)C(=O)c2cc(NC(=O)NC3CCCCC3)ccc2O[C@@H]1CN(C)Cc1ccncc1,.,.,.
COC(=O)c1cc(OC)c(OC)cc1NC(=O)COc1cc(C)c(Br)c(C)c1,.,/,/
CCOC(=O)c1c(NC(=O)C23CCC(C)(C(=O)O2)C3(C)C)sc2c1CCCC2 (configuration not stated),.,/,/
C=C1CC[C@H]2C(=C)CC[C@@]3(O)C(=C)C(=O)O[C@@H]3[C@@H]12,110,.,.
CC(=O)Nc1ccc(C(=O)CSc2nc(C)cc(=O)[nH]2)cc1,.,.,.
C=C(C)C(=O)O[C@H]1[C@H]2C(=C)C(=O)O[C@@H]2C[C@@H](C)/C=C/C(=O)[C@](C)(O)[C@@H]1OC(=O)C(=C)C,107,.,.
Cc1ccc(S(=O)(=O)NC(C)C(=O)Nc2ccc3c(c2)OCCO3)cc1 (configuration not stated),.,/,.
COc1ccc(CN(C)C[C@@H]2Oc3ccc(NC(=O)Nc4cccc5ccccc45)cc3C(=O)N([C@@H](C)CO)C[C@H]2C)cc1,.,.,.
Cc1ccc(S(=O)(=O)NCC(=O)Nc2cccc(Cl)c2)cc1,.,/,.
COc1ccc(S(=O)(=O)Nc2ccc3c(c2)C(=O)N([C@H](C)CO)C[C@H](C)[C@@H](CN(C)Cc2ccc(Cl)c(Cl)c2)OCCCC[C@@H](C)O3)cc1,125.0,69.3,/
COc1ccc(S(=O)(=O)Nc2cc(C)cc(C)c2)cc1,96,.,.
COc1cccc2cc(C(=O)NCc3ccccn3)c(=O)oc12,.,/,.
C[C@H]1CN([C@@H](C)CO)C(=O)c2cc(NC(=O)C3CC3)ccc2O[C@H]1CN(C)Cc1ccc(C(=O)Nc2ccccc2N)cc1,106,/,.
COc1cccc2cc(-c3nnc(SCC(=O)Nc4cccc(Br)c4)n3C)oc12,106.6,/,.
C[C@@H]1CN([C@@H](C)CO)C(=O)Cc2cc(N(C)C)ccc2O[C@@H]1CN(C)Cc1ccc(Cl)c(Cl)c1,127,.,.
COc1ccc(NC(=O)Nc2ccc3c(c2)C(=O)N([C@H](C)CO)C[C@@H](C)[C@@H](CN(C)Cc2ccc(Oc4ccccc4)cc2)O3)cc1,122,96,/
C[C@H](CO)N1C[C@H](C)[C@H](CN(C)CC2CCCCC2)Oc2ccc(NC(=O)Nc3ccccc3)cc2CC1=O,106,.,/
C=C1C(=O)O[C@@H]2/C=C(/CO)CC/C=C(/C=O)C[C@@H](O)[C@@H]12,109,.,.
C[C@H]1CN([C@@H](C)CO)C(=O)c2cc(N(C)C)ccc2O[C@H]1CN(C)Cc1ccc(C(=O)Nc2ccccc2N)cc1,109.9,/,.
CCOC(=O)/C(=C\Nc1ccc(F)c(Cl)c1)S(=O)(=O)c1ccc(Cl)cc1,.,/,.
C[C@@H]1CN([C@@H](C)CO)C(=O)Cc2cc(NS(=O)(=O)c3ccc(Cl)cc3)ccc2O[C@@H]1CN(C)CC1CC1,.,/,/
COc1ccccc1-n1nnnc1SCC(=O)Nc1ccccc1SC,.,/,.
O=C1C(C=NC(CO)(CO)CO)=C(O)c2ccccc21,.,.,.
SMILES,NOMO-1 viab,Shh pathway inh,PD-1 reversal
COc1ccc(NC(=O)N(C)C[C@@H]2Oc3ccc(NS(=O)(=O)c4cn(C)cn4)cc3CC(=O)N([C@H](C)CO)C[C@H]2C)cc1,.,72,.
C[N+]12CCCCC1C(CN1C(=O)c3ccccc3C1=O)CCC2 (configuration not stated),.,/,.
Cc1ccc(C2C(C#N)=C(N)OC(C3CC3)=C2C#N)cc1 (configuration not stated),.,.,.
CC(=O)c1ccc(NC(=O)CSc2nnc(C34CC5CC(CC(C5)C3)C4)n2C)cc1,.,/,/
CC(=O)N[C@@H](Cc1ccccc1)C(=O)NN,.,.,.
O=C1NC(=O)C2(COC(c3ccccc3)OC2)S1 (configuration not stated),.,.,.
COc1ccc(NC(=O)Nc2cccc3c2O[C@@H](CN(C)Cc2ccccc2)[C@H](C)CN([C@H](C)CO)C3=O)cc1,117,.,.
C=C1C(=O)O[C@@H]2/C=C(/C)CC/C=C(/C=O)C[C@@H](OC(=O)CC(C)C)C12 (some centres not stated),/,.,/
COc1ccc(NC(=O)CCCN2C(=O)c3ccccc3C2=O)c(OC)c1,.,/,.
C[C@H]1CN([C@@H](C)CO)C(=O)c2cc(NC(=O)Cc3cn(C)c4ccccc34)ccc2O[C@@H]1CN(C)Cc1ccc(Oc2ccccc2)cc1,94,/,/
CCN(CCC#N)C(=S)Nc1cc(C(F)(F)F)cc(C(F)(F)F)c1,.,.,.
COc1ccc(S(=O)(=O)N(C)C[C@@H]2Oc3ccc(NC(=O)Nc4ccc(C(F)(F)F)cc4)cc3CC(=O)N([C@H](C)CO)C[C@H]2C)cc1,.,.,/
O=C(COc1ccccc1)NC(=S)Nc1cc(-c2nc3ccccc3o2)ccc1Cl,.,/,/
N#C/C(=C\Nc1cccc(Cl)c1)S(=O)(=O)c1ccc(Cl)cc1,84.3,?,.
COC(=O)C1=C2C(=O)c3c(O)cc(CO)cc3OC2C(O)C=C1 (configuration not stated),107.8,.,.
CCn1c(SCC(=O)Nc2ccccc2C(F)(F)F)nnc1-c1cccc([N+](=O)[O-])c1,.,/,.
O=C(CC1(O)C(=O)N(Cc2ccccc2)c2ccccc21)c1cc2ccccc2oc1=O (configuration not stated),105,/,.
C[C@H](CO)N1C[C@H](C)[C@@H](CN(C)Cc2ccc(-c3ccccc3)cc2)Oc2ccc(NC(=O)C3CCCCC3)cc2C1=O,.,/,.
COc1ccc(-n2c(Cn3ncc4ccccc4c3=O)n[nH]c2=S)cc1,.,/,.
COc1ccc(NC(=O)Nc2nn(Cc3c(F)cccc3Cl)cc2Cl)cc1OC,.,/,.
COc1ccc(NC(=O)Nc2ccc3c(c2)C(=O)N([C@@H](C)CO)C[C@H](C)[C@@H](CN(C)Cc2ccc(Oc4ccccc4)cc2)O3)cc1,.,.,.
Cc1ccc(C(=O)O)cc1NC(=O)COc1ccc(C(C)(C)C)cc1,.,/,.
CC1CCc2c(sc3nc(SCC(=O)NCC4CCCO4)n(-c4ccccc4)c(=O)c23)C1 (configuration not stated),?,/,.
CNC(=O)COc1ccc(Nc2nnc(-c3ccc(OC)cc3)c3ccccc23)cc1,.,/,/
COc1cc(/C=C/C=O)cc(OC)c1OC,.,.,.
CC1CCCC2=CC(OC2=O)C(C)(C)CCC1=O (configuration not stated),/,.,/
